Here are results for eight compounds from PubChem BioAssay (NCI).

Test systems include DU-145 prostate; K-562 leukemia; MALME-3M melanoma; MDA-MB-231 breast; SF-268 CNS; SF-295 CNS; SF-539 CNS; UACC-257 melanoma; M14 melanoma; HCT-15 colon; HT29 colon; SNB-75 CNS; SNB-19 CNS; U251 CNS; PC-3 prostate; SK-MEL-5 melanoma; UACC-62 melanoma; LOX IMVI melanoma; SK-MEL-28 melanoma; RXF 393 renal.
What all share (assay): NCI-60 one-dose screen, 48 h (100 = growth as untreated, 0 = no growth, -100 = all killed)
What all share (details): 10 µM unless noted

Compounds without any hit were thinned out: in the full panel of roughly 83,000, 20% have a hit.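 In brief: 96-well plates, 48 h treatment, single concentration, percent growth endpoint.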 Unmarked numbers belong to inactive results. Activity calls are given as the source filed them. The calls were made as follows: active = growth percent below 10; inactive = the rest.

For `Cc1ccccc1CNc1ncnc2[nH]ncc12`, the growth is 103% in the test on DU-145 prostate; 46.8% with K-562 leukemia; 114% with MALME-3M melanoma; 106% with MDA-MB-231 breast; 95.4% in the test on SF-268 CNS; 84.3% in the test with SF-295 CNS. Moreover, the growth in the test on SF-539 CNS was 97.6%; with UACC-257 melanoma, 107%; with M14 melanoma, 103%; in the test with HCT-15 colon, 108%; in the test with HT29 colon, 103%; in the test with SNB-75 CNS, 94.8%. For the same compound, the growth was 95.5% in the test with SNB-19 CNS; 99.8% in the test with U251 CNS; 311% in the test on PC-3 prostate; 106% in the test on SK-MEL-5 melanoma; 97.8% in the test with UACC-62 melanoma; 95% with LOX IMVI melanoma. The growth with SK-MEL-28 melanoma was 136%.

For the compound `Fc1ccc(-c2nnc(N3CCOCC3)c3ccccc23)cc1`, the growth in the test on DU-145 prostate was 104%; in the test on K-562 leukemia, 99%; in the test with MALME-3M melanoma, 82.9%; with MDA-MB-231 breast, 107%; with SF-268 CNS, 103%; in the test with SF-539 CNS, 99.2%. Moreover, the growth was 94.7% in the test with UACC-257 melanoma; 93.9% in the test with M14 melanoma; 99.1% with HCT-15 colon; 111% with HT29 colon; 88.8% with SNB-19 CNS; 108% in the test with U251 CNS. The growth was 95.8% with PC-3 prostate; 96.9% in the test with SK-MEL-5 melanoma; 96.1% in the test with UACC-62 melanoma; 104% in the test on LOX IMVI melanoma; 106% with SK-MEL-28 melanoma.

Consider `O=C1OC(c2ccc(-c3ccccc3)cc2)=C/C1=C/c1c(Cl)cccc1Cl`, for which the growth in the test with DU-145 prostate is 96.3%; with K-562 leukemia, 89.5%; in the test with MALME-3M melanoma it was 64%; in the test on MDA-MB-231 breast, 95.9%; in the test with SF-268 CNS it was 96.7%; with SF-539 CNS it was 102%. Moreover, the growth in the test on UACC-257 melanoma was -33.6% (active); in the test with M14 melanoma, 105%; in the test on HCT-15 colon, 83.7%; in the test with HT29 colon, 101%; with SNB-75 CNS, 85.1%; in the test on SNB-19 CNS, 105%. Further, the growth with U251 CNS was 102%; with PC-3 prostate, 91.8%; with SK-MEL-5 melanoma it was 101%; with UACC-62 melanoma it was 85.5%; in the test with LOX IMVI melanoma, 103%; in the test with SK-MEL-28 melanoma it was 101%.

For the compound `Cc1cc2nc3c(=O)[nH]c(=O)nc-3n(CC=O)c2cc1C`, the growth is 116% with DU-145 prostate; 96% in the test on K-562 leukemia; 112% with MALME-3M melanoma; 106% in the test with MDA-MB-231 breast; 99.5% with SF-268 CNS; 92.2% with SF-295 CNS. In addition, the growth with SF-539 CNS is 93.6%; with UACC-257 melanoma, 159%; in the test on M14 melanoma, 109%; with HCT-15 colon it was 106%; with HT29 colon it was 102%; with SNB-75 CNS it was 89.3%. The growth was 99.8% in the test on SNB-19 CNS; 103% with U251 CNS; 122% with PC-3 prostate; 98.6% in the test with SK-MEL-5 melanoma; 92.2% in the test with UACC-62 melanoma; 101% in the test on LOX IMVI melanoma. For the same compound, in the test with SK-MEL-28 melanoma, the growth was 117%.

`CC(=O)[C@@]1(O)[C@H](C)C[C@H]2[C@@H]3C=C(C)C4=Cc5c(cnn5-c5ccccc5)C[C@]4(C)[C@H]3[C@@H](O)C[C@@]21C`: the growth with DU-145 prostate is 54.6%; in the test with K-562 leukemia it was -60.9% (active); in the test on MALME-3M melanoma, 41.8%; in the test on MDA-MB-231 breast, 26.1%; in the test with SF-268 CNS, 27.9%; with SF-295 CNS, -49.1% (active). Moreover, the growth in the test with SF-539 CNS was -21.8% (active); with UACC-257 melanoma it was 54.6%; in the test with M14 melanoma, 43.7%; in the test on HCT-15 colon, -27.9% (active); with HT29 colon, -76.9% (active); with SNB-75 CNS, 40.4%. The growth in the test on SNB-19 CNS is 70.2%; in the test on U251 CNS, 6.52% (active); in the test on PC-3 prostate, 1.78% (active); in the test on SK-MEL-5 melanoma, 38.1%; in the test with UACC-62 melanoma, 1.84% (active); with LOX IMVI melanoma, 4.75% (active). The growth in the test with SK-MEL-28 melanoma was 43.6%.

On to `CCc1ccc2c(c1)N(CCO)C1=C(C(=O)OC1)C2c1cccc(Cl)c1` (configuration not stated), for which the growth with DU-145 prostate was 11.3%; in the test on K-562 leukemia it was 13.3%; with MDA-MB-231 breast, 30.8%; in the test on RXF 393 renal it was 10.1%; in the test with SF-268 CNS, 44.9%; with SF-295 CNS it was -15.6% (active). Also, the growth with SF-539 CNS was -12.6% (active); with UACC-257 melanoma, 62.2%; with HCT-15 colon, 15.9%; in the test with HT29 colon it was 4.49% (active); in the test on SNB-75 CNS, 18.9%; with SNB-19 CNS it was 36.4%. Further, the growth in the test on U251 CNS was 18.1%; in the test with PC-3 prostate, 28.8%; in the test with SK-MEL-5 melanoma, 32.1%; with UACC-62 melanoma, 21.8%; in the test with LOX IMVI melanoma, 44.3%; in the test with SK-MEL-28 melanoma, 50.3%.

With `Cc1nc([C@H]2CC[C@H]3[C@@H]4CCC5=CC(=O)CC[C@]5(C)[C@H]4CC[C@]23C)cs1`, the growth in the test with DU-145 prostate was 99.7%; in the test on K-562 leukemia, 18%; with MALME-3M melanoma, 99.5%; in the test with MDA-MB-231 breast, 97.4%; in the test on SF-268 CNS, 91.7%; with SF-295 CNS, 46.1%. The growth is 93.4% in the test on SF-539 CNS; 39.2% with UACC-257 melanoma; 74.1% in the test with M14 melanoma; 75.2% in the test on HCT-15 colon; 62.2% in the test on HT29 colon; 104% with SNB-75 CNS. The growth in the test with U251 CNS was 66%; in the test with PC-3 prostate it was 19.6%; with SK-MEL-5 melanoma it was 24.7%; in the test on UACC-62 melanoma, 59.4%; in the test with LOX IMVI melanoma, 56.5%; in the test with SK-MEL-28 melanoma, 93.4%.

On to `O=C(Nc1ccccc1)C(CCCCN1C(=O)c2ccccc2C1=O)N1C(=O)c2ccccc2C1=O` (configuration not stated), for which the growth in the test with DU-145 prostate is 95.4%; with K-562 leukemia, 82.8%; in the test on MDA-MB-231 breast, 109%; with RXF 393 renal it was 110%; in the test on SF-268 CNS it was 99.8%; in the test with SF-295 CNS, 101%. Moreover, the growth is 111% with SF-539 CNS; 106% in the test on UACC-257 melanoma; 105% in the test with M14 melanoma; 102% with HCT-15 colon; 107% with HT29 colon; 88.5% with SNB-75 CNS. The growth with SNB-19 CNS is 101%; with U251 CNS, 102%; with PC-3 prostate, 98.5%; with SK-MEL-5 melanoma, 101%; in the test with UACC-62 melanoma it was 98.9%; in the test with LOX IMVI melanoma, 101%. Moreover, in the test on SK-MEL-28 melanoma, the growth was 107%.
